Source: PubChem BioAssay (NCATS)
Records with an inconclusive call do not appear. Calls of active or inactive are those of the source. Unless noted, the call rests on the fitted dose curve; in most records, active means well fitted curve in the direction sought with a large enough effect; inconclusive means small, poorly fitted or top-dose-only effect, or another doubt; inactive means no such curve, though single readings can be large; an effect the other way counts as inactive or inconclusive.

Legend:
[1] = target: Flap endonuclease 1 (Homo sapiens) (UniProt P39748); experiment: qHTS Validation Assay for the Inhibitors of Human Flap endonuclease 1 (FEN1) (AID 488816); further: on the % scale 0 is the no-effect control and ±100 the full control effect
Summary of the method: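 qHTS format: compounds and 10 nM FEN1 incubated 15 min at room temperature before adding 50 nM substrate. Cleavage followed by reads at 0 and 15 min; normalized data fitted to a four-parameter Hill curve.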

[2] = target: M-phase phosphoprotein 8 (Homo sapiens) (UniProt Q99549); experiment: qHTS Validation Assay for Inhibitors for MPP8 Chromodomain Interactions with Methylated Histone Tails (AID 488949);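 further: AlphaScreen signal from MPP8 chromodomain bound to biotinylated H3K9me3 peptide; top concentration of the series differs between compounds; on the % scale 0 is the no-effect control and ±100 the full control effect; nearly all actives have a fitted effect of over 55% in size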
Summary of the method: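 AlphaScreen read-out: streptavidin donor and nickel chelate acceptor beads (final 10 ug/mL), 30 min in the dark at RT. Complex of 50 nM MPP8 and 50 nM b-H3(1-18)K9me3 peptide had been exposed to compounds for 30 min beforehand.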

[3] = target: Chromobox protein homolog 1 (Homo sapiens) (UniProt P83916); experiment: qHTS Validation Assay for Inhibitors of HP1-beta Chromodomain Interactions with Methylated Histone Tails (AID 488953); further: nearly all actives have a fitted effect of over 50% in size; further: potency means the concentration at half of the fitted maximal effect
Summary of the method: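 Disruption of preformed HP1-beta:H3K9me3 peptide complexes (both 50 nM, PBS pH 7.4 with 0.01% Tween-20) is measured by AlphaScreen after 30 min compound exposure at room temperature, using streptavidin donor and nickel chelate acceptor beads at 10 ug/mL final.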

[4] = target: Methanococcus maripaludis chaperonin (MmCpn) (UniProt Q6LX38); experiment: High-Throughput Screening for Modulators of Cytosolic Chaperonin Activity: MmCpn Primary Screen (AID 488978);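 further: 50 nM MmCpn enzyme hydrolysing 30 µM ATP at 37 °C; 0% is about no effect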
Summary of the method: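 ADP formation read by HTRF Transcreener, 665/590 nm emission after 320 nm excitation. Enzyme: archaeal chaperonin at 50 nM final; substrate ATP 30 uM final; 10 min, 37C, after 5 min compound preincubation at RT.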

[5] = target: Transient receptor potential cation channel subfamily V member 1 (Homo sapiens) (UniProt Q8NER1); experiment: HTS Assay for Compounds that Act as Enhancers of the Vanilloid Receptor 1 (AID 488979); further: 0% is about no effect
Summary of the method: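 Calcium influx kinetics via Fluo-8 (480/520 nm) in TRPV1-expressing cells, 2000/well cultured overnight at 35.5C. Compound-alone read 3 min (agonist phase), followed by EC20 capsaicin challenge for 2 min (enhancer phase).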

[6] = target: Thyrotropin receptor (Homo sapiens) (UniProt P16473); experiment: qHTS Assay for Antagonists of the Thyroid Stimulating Hormone Receptor (AID 488980); further: series mostly up to about 58 µM; 0% is about no effect
Summary of the method: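 TSHR-HEK293 cells; 70 uM RO 20-1724 PDE inhibitor; compound + EC80 TSH (4 nM final); anti-cAMP cryptate antibody/cAMP-d2 in lysis buffer, 30 min RT; HTRF 665/620 nm read.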

[7] = target: D(1A) dopamine receptor (Homo sapiens) (UniProt P21728); experiment: HTS Assay for Allosteric Agonists of the Human D1 Dopamine Receptor: Primary Screen for Agonists (AID 488981); further: 0% is about no effect
Summary of the method: (§1)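 Calcium flux in an inducible, force-coupled HEK293 Trex D1 line (overnight at 30 C): agonist mode is the 180 s kinetic read after compound; potentiator mode is the following 180 s read after dopamine at EC20.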

[8] = target: D(1A) dopamine receptor (Homo sapiens) (UniProt P21728); experiment: HTS Assay for Allosteric Agonists of the Human D1 Dopamine Receptor: Primary Screen for Antagonists (AID 488983);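 further: calcium flux response to an EC80 dopamine challenge measured with no-wash dye; nearly all actives have a fitted effect of over 65% in size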; further: potency means the concentration at half of the fitted maximal effect
Summary of the method: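 Kinetic fluorescence at 1 cycle/sec tracked intracellular calcium in force-coupled, tetracycline-inducible HEK293 T-REx D1 cells. Loss of response to an EC80 dopamine dose, given 180 s after compound, marked antagonists.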

[9] = Validation screen for small molecules that induce genotoxicity in human embryonic kidney (HEK293T) cells expressing luciferase-tagged ELG1 (AID 493106); further: 0% is about no effect
Summary of the method: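 Cells were dispensed at 2,000 per well, then 23 nL compound or DMSO was pinned in. After 16 hr at 37 °C and 5% CO2, ONE-Glo reagent was added. Luciferase activity was measured following 30 min at room temperature.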

[10] = target: ATPase family AAA domain-containing protein 5 (Homo sapiens) (UniProt Q96QE3); experiment: Validation screen for small molecules that inhibit ELG1-dependent DNA repair in human embryonic kidney (HEK293T) cells expressing luciferase-tagged ELG1 (AID 493107); further: nearly all actives have a fitted effect of over 70% in size; further: potency means the concentration at half of the fitted maximal effect
Summary of the method: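 Cells are dispensed in 1536-well format, then 5-fluorouridine and compound are pinned in. After a 16 hr incubation at 37 °C and 5% CO2, ONE-Glo is added and luciferase measured on a CCD imager.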

[11] = target: Thyrotropin-releasing hormone receptor (Homo sapiens) (UniProt P34981); experiment: qHTS for Small Molecule Agonists and Allosteric Enhancers of Human TRH Receptor: Validation Screen for Agonists (AID 493127;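 active means calcium activation more than 3 SD above the typical response in the agonist read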;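 further: intracellular calcium rise by fluo-8 fluorescence before TRH EC20 addition; 0% is about no effect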); conditions: TRH receptor agonist cell assay; at 2 µM; stronger effect = higher value
Summary of the method: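 Compounds are added by online pintool to dye-loaded TRHR cells while fluorescence is recorded every second. A rise in calcium signal during the agonist read marks activation; a later 10 nM TRH addition (EC20) serves the separate enhancer mode.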

[12] = Nrf2 qHTS screen for inhibitors: Validation (AID 493153; active means well fitted inhibition curve with a large enough effect in the main read-out, with a control signal flat, not every such curve was filed as active; further: potency means the concentration at half of the fitted maximal effect); conditions: Potency: luciferase luminescence; viability change: measured here: cytotoxicity max response
Summary of the method: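 A549 ARE_Fluc, 5% FBS OPTI-MEM; cpd titration, 18-24 h, 37°C/5% CO2. Read 1: CellTiter-Fluor (Ex 405/Em 525), cytotox. Read 2: luciferase lum, Nrf2 activity.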

[13] = qHTS for Inhibitors of Cell Surface uPA Generation: Validation Assay (AID 493164);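 further: RAW 264.7 macrophage cells exposed to compound for 18 h; 0% is about no effect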
Summary of the method: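 ATP-Lite luminescence read-out: ATP remains high when uPA activity-dependent LF translocation into the cytoplasm is blocked. RAW 264.7 cells, 18 h compound exposure at 37 C; 7-point titration, 2.45 nM to 38.3 uM final.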

[14] = target: Galactokinase (Homo sapiens) (UniProt P51570); experiment: qHTS Validation Assay for Inhibitors of Human Galactokinase (GALK) (AID 493189); further: 0% is about no effect
Summary of the method: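 Luminescence from leftover ATP (Kinase-Glo Plus, 10 min) served as read-out after a 1 h room-temperature reaction of 5 nM GALK, 100 uM galactose and 35 uM ATP at pH8.0.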

[15] = Validation screen for small molecules that induce DNA re-replication in SW480 colon adenocarcinoma cells (AID 504364); further: potency means the concentration at half of the fitted maximal effect
Summary of the method: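 Image-based qHTS: compounds were incubated with SW480 cells for 48 hr, nuclei stained with Hoechst, and per-nucleus fluorescence intensity scanned to flag cells with excess DNA content.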

[16] = target: Peptidyl-prolyl cis-trans isomerase NIMA-interacting 1 (Homo sapiens) (UniProt Q13526); experiment: qHTS Validation Assay to Find Inhibitors of Pin1 (AID 504536; active means well fitted inhibition curve with a large enough effect in the polarisation, with a control signal flat, not every such curve was filed as active; the % refers to the polarisation;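 further: 0% = full Pin1 enzyme wells and -100% = no-enzyme wells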)
Summary of the method: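 Fluorescence polarization competition: compounds (titration) displace HiFluor-488-labeled Pin1-1b peptide from Pin1 (0.3 uM final) in pH 7.5 HEPES buffer with DTT, 10 min at room temperature; %Activity normalized to no-enzyme wells, curves fitted.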

[17] = target: Phosphoglycerate kinase, glycosomal (Trypanosoma brucei brucei) (UniProt P07378); experiment: qHTS Validation Assay to Find Inhibitors of Phosphoglycerate Kinase (AID 504547);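 further: control wells lack PGK and mark full inhibition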
Summary of the method: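 Luminescence end-point (Kinase-Glo Plus, 10 min) after a 60 min room-temperature coupled reaction. GAPDH at 100nM final supplies 1,3-BPG to PGK. Buffer: 100mM TEA pH 7.6, 5mM MgCl2, 0.01% Tween-20. Wells lacking PGK served as controls.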

[18] = target: D(1A) dopamine receptor (Homo sapiens) (UniProt P21728); experiment: HTS Assay for Allosteric Agonists of the Human D1 Dopamine Receptor: Primary Screen for Potentiators (AID 488982); further: 0% is about no effect
Summary of the method: as §1

[19] = target: ATP-dependent 6-phosphofructokinase (Trypanosoma brucei brucei) (UniProt O15648); experiment: qHTS Assay to Find Inhibitors of T. brucei phosphofructokinase: hit validation (AID 492961);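 further: luminescence reports ADP formed as PFK phosphorylates fructose-6-phosphate with ATP; series mostly up to about 51 µM; on the % scale 0 is the no-effect control and ±100 the full control effect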
Summary of the method: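 Measures ADP output of PFK (1.25 nM) at 0.1 mM ATP, 0.5 mM F6P, pH 8.0 TEA buffer with 5 mM MgCl2. No-enzyme wells define full inhibition; uninhibited enzyme wells define zero.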

Chain of Transient receptor potential cation channel subfamily V member 1 (Homo sapiens) (Q8NER1 whole entry, looked up): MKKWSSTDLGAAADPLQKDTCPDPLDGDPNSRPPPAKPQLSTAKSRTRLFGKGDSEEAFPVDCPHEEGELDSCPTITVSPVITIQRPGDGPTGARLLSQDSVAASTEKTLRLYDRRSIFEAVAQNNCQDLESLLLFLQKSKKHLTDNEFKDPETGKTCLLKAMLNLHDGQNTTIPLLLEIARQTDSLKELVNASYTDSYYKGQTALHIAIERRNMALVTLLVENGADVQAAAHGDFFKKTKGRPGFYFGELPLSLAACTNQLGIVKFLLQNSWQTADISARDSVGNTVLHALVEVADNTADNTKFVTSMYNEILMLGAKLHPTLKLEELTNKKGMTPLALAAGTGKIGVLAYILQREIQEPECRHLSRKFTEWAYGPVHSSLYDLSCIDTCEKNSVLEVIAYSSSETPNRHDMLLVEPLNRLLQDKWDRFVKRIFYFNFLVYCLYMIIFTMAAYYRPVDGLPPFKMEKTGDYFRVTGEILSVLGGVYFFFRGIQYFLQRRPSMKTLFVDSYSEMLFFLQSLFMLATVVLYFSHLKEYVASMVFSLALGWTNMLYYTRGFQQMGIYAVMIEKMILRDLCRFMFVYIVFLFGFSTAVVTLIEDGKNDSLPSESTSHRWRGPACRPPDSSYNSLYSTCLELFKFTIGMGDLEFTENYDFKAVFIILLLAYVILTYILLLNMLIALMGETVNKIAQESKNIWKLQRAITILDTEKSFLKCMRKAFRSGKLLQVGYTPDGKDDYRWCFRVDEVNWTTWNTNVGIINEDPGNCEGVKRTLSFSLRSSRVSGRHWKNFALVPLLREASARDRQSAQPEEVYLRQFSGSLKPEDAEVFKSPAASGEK
Chain of Chromobox protein homolog 1 (Homo sapiens) (P83916 whole entry, looked up): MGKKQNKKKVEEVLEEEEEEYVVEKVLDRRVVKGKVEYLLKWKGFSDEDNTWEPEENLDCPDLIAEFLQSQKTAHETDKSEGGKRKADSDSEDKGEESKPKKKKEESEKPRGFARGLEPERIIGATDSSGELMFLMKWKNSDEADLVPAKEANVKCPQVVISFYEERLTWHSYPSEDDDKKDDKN
Chain of D(1A) dopamine receptor (Homo sapiens) (P21728 whole entry, looked up): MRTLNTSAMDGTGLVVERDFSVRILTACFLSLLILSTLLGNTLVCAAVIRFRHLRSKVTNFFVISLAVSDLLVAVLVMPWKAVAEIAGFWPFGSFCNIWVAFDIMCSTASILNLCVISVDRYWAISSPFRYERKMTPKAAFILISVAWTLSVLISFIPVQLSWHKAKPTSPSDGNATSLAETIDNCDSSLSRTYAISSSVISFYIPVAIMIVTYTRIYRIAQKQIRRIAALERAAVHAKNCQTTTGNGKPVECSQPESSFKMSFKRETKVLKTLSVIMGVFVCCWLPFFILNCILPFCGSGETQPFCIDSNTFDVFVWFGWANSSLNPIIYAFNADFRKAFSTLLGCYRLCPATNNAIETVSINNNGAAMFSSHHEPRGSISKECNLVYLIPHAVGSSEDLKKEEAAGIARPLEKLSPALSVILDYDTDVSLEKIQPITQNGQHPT
Chain of Phosphoglycerate kinase, glycosomal (Trypanosoma brucei brucei) (P07378 whole entry, looked up): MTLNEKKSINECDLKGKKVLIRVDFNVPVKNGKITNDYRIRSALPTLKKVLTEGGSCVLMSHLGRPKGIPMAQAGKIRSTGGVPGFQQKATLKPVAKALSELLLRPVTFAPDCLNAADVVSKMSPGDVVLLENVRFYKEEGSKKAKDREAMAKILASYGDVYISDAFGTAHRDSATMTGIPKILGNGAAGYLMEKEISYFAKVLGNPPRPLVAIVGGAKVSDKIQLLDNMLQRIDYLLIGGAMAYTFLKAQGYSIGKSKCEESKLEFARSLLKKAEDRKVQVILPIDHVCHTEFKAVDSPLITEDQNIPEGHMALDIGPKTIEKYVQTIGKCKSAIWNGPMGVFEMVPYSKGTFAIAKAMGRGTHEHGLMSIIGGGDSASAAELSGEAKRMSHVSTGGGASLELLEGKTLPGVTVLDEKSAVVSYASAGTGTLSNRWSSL
Chain of Flap endonuclease 1 (Homo sapiens) (P39748 whole entry, looked up): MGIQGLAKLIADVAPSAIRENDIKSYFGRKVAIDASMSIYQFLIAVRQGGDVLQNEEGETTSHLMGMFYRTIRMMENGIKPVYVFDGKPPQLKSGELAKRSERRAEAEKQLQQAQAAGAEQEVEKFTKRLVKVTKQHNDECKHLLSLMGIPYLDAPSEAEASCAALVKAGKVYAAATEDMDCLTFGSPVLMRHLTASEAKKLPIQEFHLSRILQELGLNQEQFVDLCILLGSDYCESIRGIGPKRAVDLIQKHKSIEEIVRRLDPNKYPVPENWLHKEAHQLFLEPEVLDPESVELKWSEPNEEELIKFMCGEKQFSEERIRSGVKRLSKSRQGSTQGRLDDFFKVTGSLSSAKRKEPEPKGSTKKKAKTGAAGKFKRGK
Chain of Methanococcus maripaludis chaperonin (MmCpn) (Q6LX38 1-543): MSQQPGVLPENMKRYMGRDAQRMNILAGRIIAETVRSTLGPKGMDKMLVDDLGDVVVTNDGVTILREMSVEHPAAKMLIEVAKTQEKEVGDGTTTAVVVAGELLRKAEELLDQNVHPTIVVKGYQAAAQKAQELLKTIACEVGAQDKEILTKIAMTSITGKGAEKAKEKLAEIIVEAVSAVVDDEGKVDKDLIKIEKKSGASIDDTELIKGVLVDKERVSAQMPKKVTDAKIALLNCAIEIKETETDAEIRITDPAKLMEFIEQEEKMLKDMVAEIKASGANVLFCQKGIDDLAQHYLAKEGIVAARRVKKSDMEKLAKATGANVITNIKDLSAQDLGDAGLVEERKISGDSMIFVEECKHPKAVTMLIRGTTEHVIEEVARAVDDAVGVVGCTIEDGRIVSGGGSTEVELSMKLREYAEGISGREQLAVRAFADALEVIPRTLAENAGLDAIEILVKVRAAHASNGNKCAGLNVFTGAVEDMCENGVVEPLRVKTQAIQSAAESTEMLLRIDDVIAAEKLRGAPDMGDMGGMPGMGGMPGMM
Chain of Thyrotropin-releasing hormone receptor (Homo sapiens) (P34981 whole entry, looked up): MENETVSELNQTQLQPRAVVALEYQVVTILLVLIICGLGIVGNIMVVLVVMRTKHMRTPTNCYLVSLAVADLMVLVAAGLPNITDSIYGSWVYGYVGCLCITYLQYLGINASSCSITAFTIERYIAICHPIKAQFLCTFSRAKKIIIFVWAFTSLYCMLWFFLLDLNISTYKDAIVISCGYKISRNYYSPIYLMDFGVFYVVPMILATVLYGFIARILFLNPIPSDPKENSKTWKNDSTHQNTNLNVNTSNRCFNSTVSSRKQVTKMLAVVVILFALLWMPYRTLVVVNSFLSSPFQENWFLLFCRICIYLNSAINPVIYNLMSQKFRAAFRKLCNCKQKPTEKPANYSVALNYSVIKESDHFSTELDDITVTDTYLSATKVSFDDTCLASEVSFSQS
Chain of Galactokinase (Homo sapiens) (P51570 whole entry, looked up): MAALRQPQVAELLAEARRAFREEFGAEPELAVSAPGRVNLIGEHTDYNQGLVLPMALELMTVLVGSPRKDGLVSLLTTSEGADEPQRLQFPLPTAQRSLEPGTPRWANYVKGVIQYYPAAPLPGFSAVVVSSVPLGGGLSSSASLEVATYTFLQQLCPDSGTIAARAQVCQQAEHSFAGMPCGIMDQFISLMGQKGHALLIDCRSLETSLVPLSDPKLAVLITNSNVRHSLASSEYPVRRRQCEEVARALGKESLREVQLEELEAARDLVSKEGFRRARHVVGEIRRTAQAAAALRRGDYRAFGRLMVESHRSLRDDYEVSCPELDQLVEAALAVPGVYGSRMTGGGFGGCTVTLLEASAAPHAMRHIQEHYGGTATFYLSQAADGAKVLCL
Chain of M-phase phosphoprotein 8 (Homo sapiens) (Q99549 whole entry, looked up): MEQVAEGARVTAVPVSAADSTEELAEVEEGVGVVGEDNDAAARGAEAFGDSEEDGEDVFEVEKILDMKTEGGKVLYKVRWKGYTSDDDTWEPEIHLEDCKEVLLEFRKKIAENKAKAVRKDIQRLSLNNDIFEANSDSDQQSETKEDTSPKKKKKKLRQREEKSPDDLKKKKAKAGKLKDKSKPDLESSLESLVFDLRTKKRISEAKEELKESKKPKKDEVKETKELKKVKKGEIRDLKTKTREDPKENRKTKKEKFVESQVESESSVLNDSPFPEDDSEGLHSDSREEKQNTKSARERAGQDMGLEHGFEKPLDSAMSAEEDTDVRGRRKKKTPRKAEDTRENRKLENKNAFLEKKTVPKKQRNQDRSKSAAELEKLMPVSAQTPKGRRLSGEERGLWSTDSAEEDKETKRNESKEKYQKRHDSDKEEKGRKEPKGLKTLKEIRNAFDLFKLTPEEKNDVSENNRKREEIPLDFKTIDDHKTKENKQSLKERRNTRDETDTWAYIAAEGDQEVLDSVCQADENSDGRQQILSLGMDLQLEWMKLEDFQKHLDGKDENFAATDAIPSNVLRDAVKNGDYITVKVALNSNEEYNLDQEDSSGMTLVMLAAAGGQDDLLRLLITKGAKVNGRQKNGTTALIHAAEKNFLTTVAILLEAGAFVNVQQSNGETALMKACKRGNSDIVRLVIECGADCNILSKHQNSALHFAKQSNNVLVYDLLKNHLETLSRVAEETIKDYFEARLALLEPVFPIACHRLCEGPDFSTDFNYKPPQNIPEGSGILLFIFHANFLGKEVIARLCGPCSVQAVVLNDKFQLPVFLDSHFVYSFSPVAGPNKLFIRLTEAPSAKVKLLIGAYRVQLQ
Chain of Peptidyl-prolyl cis-trans isomerase NIMA-interacting 1 (Homo sapiens) (Q13526 whole entry, looked up): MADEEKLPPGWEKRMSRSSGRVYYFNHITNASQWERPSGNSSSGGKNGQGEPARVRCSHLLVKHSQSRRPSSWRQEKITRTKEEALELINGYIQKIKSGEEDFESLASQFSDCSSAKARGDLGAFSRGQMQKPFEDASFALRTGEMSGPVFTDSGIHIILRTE

OCc1cnc[nH]1
1.78%: viability change [12]
inactive: Potency [1] | Potency [2] | Potency [3] | outcome [4] | outcome [5] | outcome [6] | Potency [7] | Potency [8] | Potency [9] | Potency [10] | activation [11] 1% | Potency [12] | outcome [13] | outcome [14] | Potency [15] | Potency [16] | Potency [17]

NNC(=O)c1ccc(O)cc1
inactive: Potency [1] | Potency [2] | Potency [3] | outcome [4] | outcome [5] | outcome [6] | Potency [7] | Potency [8] | Potency [9] | activation [11] 0.375% | Potency [12] | outcome [13] | outcome [14] | Potency [15] | Potency [16] | Potency [17]
6.63%: viability change [12]

CC(Cc1ccc(OCC(=O)O)cc1)NCC(O)c1cccc(Cl)c1 (configuration not stated)
-9.13%: viability change [12]
inactive: Potency [1] | Potency [2] | Potency [3] | outcome [4] | outcome [5] | outcome [6] | Potency [7] | Potency [18] | Potency [8] | Potency [9] | Potency [10] | activation [11] 0.5% | Potency [12] | outcome [13] | outcome [14] | Potency [15] | Potency [16] | Potency [17]

NCC(CP(=O)(O)O)c1ccc(Cl)cc1 (configuration not stated)
inactive: Potency [1] | Potency [2] | Potency [3] | outcome [4] | outcome [5] | outcome [6] | Potency [7] | Potency [18] | Potency [8] | activation [11] 0.5% | Potency [12] | outcome [14] | Potency [15] | Potency [16] | Potency [17]
3.89%: viability change [12]

C[N+]1(C)CCOC(O)(c2ccc(-c3ccc(C4(O)C[N+](C)(C)CCO4)cc3)cc2)C1 (configuration not stated)
inactive: Potency [1] | Potency [2] | Potency [3] | outcome [4] | outcome [5] | outcome [6] | Potency [7] | Potency [18] | Potency [8] | activation [11] 1.19% | Potency [12] | outcome [13] | outcome [14] | Potency [15] | Potency [16] | Potency [17]
-1.71%: viability change [12]

COc1ccc(OC)c(C(O)C(C)N)c1 (configuration not stated)
inactive: Potency [1] | Potency [2] | Potency [3] | outcome [4] | outcome [5] | Potency [7] | Potency [18] | Potency [8] | Potency [19] | Potency [9] | activation [11] 1.12% | Potency [12] | outcome [14] | Potency [15] | Potency [16] | Potency [17]
-6.5%: viability change [12]

OC1CCCCC1N1CCC(c2ccccc2)CC1 (configuration not stated)
-3.18%: viability change [12]
inactive: Potency [1] | Potency [2] | Potency [3] | outcome [4] | outcome [5] | outcome [6] | Potency [7] | Potency [18] | Potency [8] | Potency [9] | Potency [10] | activation [11] -3.5% | Potency [12] | outcome [13] | outcome [14] | Potency [15] | Potency [16] | Potency [17]

C[C@]12Cc3cn4c(nc3C=C1CCC1C2CC[C@@]2(C)[C@H]1CC[C@@]2(O)C#N)nc1ccccc14 (some centres not stated)
inactive: Potency [1] | Potency [2] | Potency [3] | outcome [4] | outcome [5] | outcome [6] | Potency [7] | Potency [18] | Potency [8] | Potency [9] | activation [11] -4.5% | outcome [14] | Potency [16] | Potency [17]
active: Potency [10] 7.3 µM | Potency [12] 13 µM | Potency [15] 23.1 µM
-1.99%: viability change [12]

CCCn1c(=O)c2[nH]c(C3CCCC3)nc2n(CCCOC(=O)c2ccc(S(=O)(=O)F)cc2)c1=O
inactive: Potency [1] | Potency [2] | Potency [3] | outcome [4] | outcome [5] | outcome [6] | Potency [7] | Potency [8] | Potency [9] | Potency [10] | activation [11] -5.75% | Potency [12] | outcome [14] | Potency [15] | Potency [16] | Potency [17]
-2.37%: viability change [12]

CN1CCC(c2c[nH]c3ccc(O)cc23)CC1
active: Potency [8] 6.31 µM
-1.47%: viability change [12]
inactive: Potency [1] | Potency [2] | Potency [3] | outcome [4] | outcome [5] | outcome [6] | Potency [7] | Potency [9] | activation [11] 1% | Potency [12] | outcome [14] | Potency [15] | Potency [16] | Potency [17]

CCCN(CCC)C1CCc2cccc(O)c2C1 (configuration not stated)
inactive: Potency [1] | Potency [2] | Potency [3] | outcome [4] | outcome [5] | outcome [6] | Potency [7] | Potency [18] | Potency [8] | Potency [9] | Potency [10] | activation [11] 1.12% | Potency [12] | outcome [13] | outcome [14] | Potency [15] | Potency [17]
4.06%: viability change [12]

Oc1ccc2c3c1O[C@H]1c4oc5ccccc5c4C[C@@]4(O)C(C2)N(CC2CC2)CCC314 (some centres not stated)
inactive: Potency [1] | Potency [2] | Potency [3] | outcome [4] | outcome [5] | outcome [6] | Potency [7] | Potency [18] | Potency [8] | Potency [9] | Potency [10] | activation [11] 1.94% | Potency [12] | outcome [13] | outcome [14] | Potency [15] | Potency [16] | Potency [17]
-2.78%: viability change [12]

CC(C)NP(=O)(NC(C)C)OP(=O)(NC(C)C)NC(C)C
0.686%: viability change [12]
inactive: Potency [1] | Potency [2] | Potency [3] | outcome [4] | outcome [5] | outcome [6] | Potency [7] | Potency [18] | Potency [8] | Potency [10] | activation [11] -2.75% | Potency [12] | outcome [13] | outcome [14] | Potency [16] | Potency [17]

CN1CC[C@@]2(C)c3cc(O)ccc3N(C)C12 (some centres not stated)
active: Potency [3] 0.0095 µM
inactive: Potency [1] | Potency [2] | outcome [4] | outcome [5] | outcome [6] | Potency [7] | Potency [8] | Potency [10] | activation [11] -0.188% | outcome [13] | outcome [14] | Potency [15] | Potency [17]
